# Data published in PubChem BioAssay (EPA / NIEHS).
# “And” between values parts separate entries of the source, which are not always exact repeats. Equal values may be shown once. Inconclusive results are not listed. Some structures have more than one record in an assay (separate samples or runs), and their calls can disagree. The source made the active and inactive calls. The calls were made as follows: active = hit-call score of the fitted dose curve at least 0.9, where 1 is the maximum; inconclusive = response in the unintended direction; inactive = score below 0.9.
# Experiments:
# [1] = ATG_XTT_Cytotoxicity: Cytotoxicity Assessment in the Attagene TRANS-FACTORIAL HepG2 Assay (AID 2283584);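 as to AC50: cells exposed to compound for 24 h before reading; active means loss of viability signal versus DMSO baseline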
# How it was run: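 Viability endpoint from XTT after 24 h chemical exposure of reporter-transfected human HepG2 liver cells; signal loss fitted relative to DMSO negative control.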
# [2] = TOX21_p53_BLA_p2_viability: Viability Assessment in the Tox21 HCT-116 p53 Agonism Beta-lactamase Assay, Phase 2 (AID 2283591);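 also: compound exposure lasted 16 h at 37 °C; actives lower the ATP signal meaning cytotoxicity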
# How it was run: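 Cytotoxicity readout: CellTiter-Glo ATP luminescence, 30 min at room temperature, after the beta-lactamase read. Cells were HCT116 exposed 16 h at 37C to compounds pin-transferred at 217-fold dilution from DMSO stocks.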
# [3] = biological target: Cellular tumor antigen p53 (Homo sapiens) (UniProt P04637); test: TOX21_p53_BLA_p2_ratio: Tox21 HCT-116 p53 Agonism Beta-lactamase Assay, Ratio, Phase 2 (AID 2283592)
# How it was run: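 Read-out is the blue/green (460/530 nm, 405 nm excitation) ratio after 2 h CCF4-AM loading, fitted as gain versus DMSO. Compounds, pinned at 217-fold dilution from DMSO stocks, stayed 16 h on HCT-116 beta-lactamase reporter cells seeded 5 h earlier.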
# [4] = TOX21_p53_BLA_p3_viability: Viability Assessment in the Tox21 HCT-116 p53 Agonism Beta-lactamase Assay, Phase 3 (AID 2283593);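 also: cells exposed to compound for 16 h before reading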
# How it was run: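 Cellular ATP was quantified by CellTiter-Glo luminescence, read after 30 min at room temperature. Beforehand, HCT116 cells (4000/well) received compound 5 h post-seeding, 217-fold diluted from DMSO, then incubated 16 h at 37C.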
# [5] = biological target: Cellular tumor antigen p53 (Homo sapiens) (UniProt P04637); test: TOX21_p53_BLA_p3_ratio: Tox21 HCT-116 p53 Agonism Beta-lactamase Assay, Ratio, Phase 3 (AID 2283596)
# How it was run: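 Cells were seeded at 4000/well, rested 5 h at 37C, then dosed with DMSO compound solutions (217-fold dilution) for 16 h. CCF4-AM substrate was loaded for 2 h at room temperature, and the 460/530 nm emission ratio was fitted for gain of signal versus DMSO.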
# [6] = TOX21_p53_BLA_p4_viability: Viability Assessment in the Tox21 HCT-116 p53 Agonism Beta-lactamase Assay, Phase 4 (AID 2283597);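 also: hits lower the luminescence signal meaning cytotoxicity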
# How it was run: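 Cytotoxicity as reduced cellular ATP (CellTiter-Glo luminescence, 30 min room temperature), measured in the same wells following the CCF4 FRET p53 reading. Human HCT-116 cells received compounds in DMSO (217-fold dilution) for 16 h.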
# [7] = biological target: Cellular tumor antigen p53 (Homo sapiens) (UniProt P04637); test: TOX21_p53_BLA_p5_ratio: Tox21 HCT-116 p53 Agonism Beta-lactamase Assay, Ratio, Phase 5 (AID 2283599)
# How it was run: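 Beta-lactamase reporter ratio (blue 460 nm over green 530 nm, 405 nm excitation) after 2 h CCF4-AM loading, in HCT-116 cells exposed 16 h at 37 C to compounds pinned at 217-fold dilution. Increases relative to DMSO baseline scored.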
# [8] = TOX21_p53_BLA_p5_viability: Viability Assessment in the Tox21 HCT-116 p53 Agonism Beta-lactamase Assay, Phase 5 (AID 2283600)
# How it was run: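 Viability came from CellTiter-Glo ATP luminescence, read after 30 min at room temperature. Before this, HCT-116 p53-bla cells (4000/well) had 16 hours of compound exposure at 37C, with DMSO stocks diluted 217-fold on transfer.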
# [9] = biological target: Cellular tumor antigen p53 (Homo sapiens) (UniProt P04637); test: TOX21_p53_BLA_p4_ratio: Tox21 HCT-116 p53 Agonism Beta-lactamase Assay, Ratio, Phase 4 (AID 2283601)
# How it was run: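 Signal is the blue/green (460nm/530nm) ratio of cleaved versus uncleaved CCF4-AM substrate, read after 2 h substrate loading. Cells were HCT116 carrying the p53-responsive beta-lactamase reporter, dosed 16 h at 37C, 5% CO2; CellTiter-Glo measured in parallel.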
# Chain of Cellular tumor antigen p53 (Homo sapiens) (P04637 whole entry, looked up): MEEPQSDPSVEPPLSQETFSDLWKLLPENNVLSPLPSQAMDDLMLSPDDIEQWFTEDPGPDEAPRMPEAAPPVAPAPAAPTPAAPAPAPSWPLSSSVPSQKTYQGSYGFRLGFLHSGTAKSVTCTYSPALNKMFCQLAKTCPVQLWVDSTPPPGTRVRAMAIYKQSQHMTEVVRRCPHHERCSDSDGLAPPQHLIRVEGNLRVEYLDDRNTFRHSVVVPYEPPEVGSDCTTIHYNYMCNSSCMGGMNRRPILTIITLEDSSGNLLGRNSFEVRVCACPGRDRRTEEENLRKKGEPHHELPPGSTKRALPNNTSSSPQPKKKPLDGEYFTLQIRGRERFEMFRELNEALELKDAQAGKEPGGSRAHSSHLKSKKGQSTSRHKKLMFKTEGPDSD
smiles,measurement,setting,value
OCC(c1ccc(Cl)cc1)c1ccc(Cl)cc1,outcome,[1],inactive
same,AC50,[2],69.5 µM (active)
same,AC50,[3],80.1 µM (active)
same,outcome,[4],inactive
same,outcome,[5],inactive
same,AC50,[6],71.1 µM (active)
same,AC50,[7],86.8 µM (active)
same,AC50,[8],70.4 µM (active)
same,AC50,[9],85.2 µM (active)
COCC(=O)N(c1c(C)cccc1C)[C@H](C)C(=O)OC,outcome,[1],inactive
CCCCCCCCCCCCOS(=O)(=O)O,outcome,[1],inactive
CN(C)CCN(C)C,outcome,[1],inactive
N#Cc1ccccc1N,outcome,[1],inactive
c1cc[c]([Sb]([c]2ccccc2)[c]2ccccc2)cc1,outcome,[1],inactive
Cc1ccc(OP(=O)(Oc2ccc(C)cc2C)Oc2ccc(C)cc2C)c(C)c1,outcome,[1],inactive
NC(=O)CCl,outcome,[1],inactive
CC(C)[C@@H](Nc1ccc(C(F)(F)F)cc1Cl)C(=O)OC(C#N)c1cccc(Oc2ccccc2)c1 (stereo not given in full),outcome,[1],inactive
same,outcome,[2],inactive
same,outcome,[3],inactive
same,outcome,[4],inactive
same,outcome,[5],inactive
same,outcome,[6],inactive
same,outcome,[7],inactive
same,outcome,[8],inactive
O=[N+]([O-])c1ccc(Cl)c([N+](=O)[O-])c1,AC50,[1],20.2 µM (active)
same,AC50,[2],45.5 µM (active) and 39.7 µM (active)
same,AC50,[3],75.5 µM (active)
same,outcome,[3],inactive
same,outcome,[5],inactive
same,AC50,[6],71.9 µM (active) and 42.9 µM (active)
same,AC50,[7],32.3 µM (active) and 74.9 µM (active)
same,AC50,[8],44 µM (active) and 44.4 µM (active)
same,AC50,[9],22.7 µM (active)
same,outcome,[9],inactive
C[C@@H]1O[C@@H](O[C@H]2C[C@@H](O)[C@]3(CO)[C@H]4[C@H](O)C[C@]5(C)[C@@H](C6=CC(=O)OC6)CC[C@]5(O)[C@@H]4CC[C@]3(O)C2)[C@H](O)[C@H](O)[C@H]1O,outcome,[1],inactive
